Assay outcomes: PubChem BioAssay, Sanford-Burnham Center for Chemical Genomics
Compounds with a hit are over-represented: about 3% of the library has one in this group of screens.
SENP8 block-1: human SENP8 protease inhibitors, primary screen, biochemical, fluorescence, Nedd8 protein substrate, uHTS | recombinant SENP8 | Sentrin-specific protease 8 (Homo sapiens), Q96LD8 | inhibition, % at 20 µM | 360,000 compounds, 0.64% hits; in the data active = inhibition mostly above about 40%, no sharp cut-off; inactive = mostly below about 27%
SENP7 block: SENP7 protease inhibitors, primary screen, biochemical, luminescence, uHTS; Sentrin-specific protease 7 (Homo sapiens), Q9BQF6; recombinant SENP7, Z-RLRGG-aminoluciferin luminescence, 40 min; inhibition, % at 5 µM; 330,000 compounds, 1.5% hits;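 active = inhibition above about 50% at the single test dose, limit read from the data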;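 also: plate controls were DMSO with enzyme for no effect and no enzyme buffer wells for full effect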
SENP8 block-2: SENP8 protease inhibitors, primary screen, biochemical, luminescence | purified SENP8, Z-RLRGG-aminoluciferin cleavage | Sentrin-specific protease 8 (Homo sapiens), Q96LD8 | inhibition, % at 10 µM | AID 2540, 2010 | 330,000 compounds, 1.2% hits; in the data active = inhibition above about 50%
SENP6 block: SENP6 protease inhibitors, primary screen, biochemical, luminescence, uHTS; Recombinant SENP6 catalytic domain, aminoluciferin luminescence; 330,000 compounds, 1.8% hits; inhibition, % at 10 µM;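 active = inhibition above about 50% at the single tested dose, limit read from the data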;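 also: plate controls were DMSO wells with enzyme for no effect and DMSO wells lacking enzyme for full effect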
Target sequence (Q9GZR1 628-1112 limits assumed): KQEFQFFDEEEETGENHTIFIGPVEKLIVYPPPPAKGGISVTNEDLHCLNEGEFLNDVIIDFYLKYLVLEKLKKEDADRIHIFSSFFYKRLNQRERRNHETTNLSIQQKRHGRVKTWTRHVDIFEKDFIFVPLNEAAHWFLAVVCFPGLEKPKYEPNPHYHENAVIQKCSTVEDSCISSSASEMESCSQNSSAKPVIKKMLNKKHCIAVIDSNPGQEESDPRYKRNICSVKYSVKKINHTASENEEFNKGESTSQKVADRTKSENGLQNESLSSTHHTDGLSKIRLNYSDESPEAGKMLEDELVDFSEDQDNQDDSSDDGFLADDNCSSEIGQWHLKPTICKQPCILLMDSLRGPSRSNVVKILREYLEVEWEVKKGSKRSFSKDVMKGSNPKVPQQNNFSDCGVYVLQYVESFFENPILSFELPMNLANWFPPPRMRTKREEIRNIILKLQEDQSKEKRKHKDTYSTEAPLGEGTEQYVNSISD
PPC-1+TRAIL kill: compounds killing PPC-1 cancer cells with TRAIL present, primary screen, TRAIL potentiator project, ATPLite luminescence, uHTS; PPC-1 cells + TRAIL, ATPLite viability luminescence; cell killing (% activity), % at 4 µM or 5 µM; 220,000 compounds, 0.41% hits;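 active = cell killing above 50% in the first pass at 4 µM, then a duplicate retest at 5 µM averaging 50% or more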;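 also: plate controls were cells with TRAIL plus DMSO for no effect and medium-only wells lacking cells for full effect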
TRAIL sens C8: viability loss with TRAIL in NB7+C8 cells, primary screen, TRAIL sensitizer project, cell-based, ATPlite luminescence; inhibition (viability loss, TRAIL sensitization), % at 10 µM; 360,000 compounds, 1% hits; AID 624354, 2012;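 active = compounds causing at least 50% loss of cell viability in the single-dose screen, relative to plate controls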
SENP8 conf: SENP8 protease inhibitors, retest, confirmation, biochemical, luminescence, single concentration; shares compounds with SENP7 block; Recombinant SENP8, Z-RLRGG-aminoluciferin luminescence, 60 min; inhibition, % at 12.5 µM; 6,200 compounds, 40% hits; AID 488912, 2010;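 active = mean inhibition across replicates above about 50%, limit read from the data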
SENP6 confirm: SENP6 protease inhibitors, confirmation, biochemical, luminescence, single concentration. shares compounds with SENP7 block. recombinant SENP6, Z-RLRGG-aminoluciferin luminescence. inhibition, % at 12.5 µM. 6,200 compounds, 58% hits. AID 488915, 2010
SENP7 conf: SENP7 protease inhibitors, retest, confirmation, biochemical, luminescence, single concentration | shares compounds with SENP7 block | recombinant SENP7, Z-RLRGG-aminoluciferin luminescence, 40 min | inhibition, % at 12.5 µM | 6,200 compounds, 69% hits
Casp3 SENP sel: caspase-3 protease inhibitors, confirmation, selectivity assay for SENP inhibitor project, biochemical, single concentration | shares compounds with SENP7 block | 6,200 compounds, 60% hits | purified caspase-3, Z-DEVD-aminoluciferin luminescence, 60 min | inhibition, % at 12.5 µM;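 active = mean inhibition above about 50%, limit read from the data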;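 also: plate controls were enzyme with DMSO for no effect and wells without caspase-3 for full effect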
Target sequence (P42574 28-227 limits assumed): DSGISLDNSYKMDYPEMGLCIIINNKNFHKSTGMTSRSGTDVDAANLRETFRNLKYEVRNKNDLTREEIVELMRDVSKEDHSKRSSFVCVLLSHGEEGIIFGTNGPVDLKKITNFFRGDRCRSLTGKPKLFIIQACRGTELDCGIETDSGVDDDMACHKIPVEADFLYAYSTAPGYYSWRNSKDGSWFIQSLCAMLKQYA
Luc interf: counter-screen for SENP inhibitors: luminescence interference. inhibition, % at 12.5 µM. AID 488919. Pre-incubated SENP8/Z-RLRGG-aminoluciferin, luciferase luminescence interference. 6,200 compounds, 39% hits. shares compounds with SENP7 block;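 active = mean inhibition above about 50% when retested at one dose, limit read from the data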;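 also: plate controls were DMSO wells with completed reaction for no effect and substrate without enzyme for full effect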
Numbers without * were called inactive; / = no result given.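 The calls were made as follows, unless noted: active = mean inhibition above about 50% in the one-dose retest (limit read from the data); inactive = the rest.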

SMILES	SENP8 block-1	SENP7 block	SENP8 block-2	SENP6 block	PPC-1+TRAIL kill	TRAIL sens C8	SENP8 conf	SENP6 confirm	SENP7 conf	Casp3 SENP sel	Luc interf
C=CCNc1nc(-c2ccc(Cl)cc2)cs1	33.9	74.7*	80.4*	91.2*	12.0	22.5	44.1	90.5*	100.4*	74.7*	90.8*
O=[N+]([O-])c1cc(/C=N\Nc2ccccn2)ccc1Cl	17.3	-13.1	-13.4	-6.5	/	-6.0	/	/	/	/	/
Cn1ccc(C(=O)NC(=S)Nc2ccc([N+](=O)[O-])cc2O)n1	16.7	53.6*	55.5*	71.7*	/	0.0	74.5*	72.4*	93.1*	75.4*	78.3*
O=C(O)c1ccc(N/N=C/c2ccncc2)cc1	5.0	93.5*	85.4*	90.0*	/	-1.8	91.4*	92.6*	99.9*	87.5*	93.6*
CC(C)(C)OC(=O)N1CCC(c2c(C(=O)NCC3CCN(C4CCCC4)C3)cnn2-c2ccc(F)cc2)CC1 (stereo not given)	21.8	56.0*	-11.1	-15.0	/	-7.1	-15.3	-10.1	-10.0	-3.4	-12.2
O=C(CCN1CCN(c2ccccc2F)CC1)Nc1cccc(F)c1	6.0	2.7	3.7	13.1	/	5.4	/	/	/	/	/
COCc1cc(C)nc(SCc2nc3ccccc3c(=O)[nH]2)c1C#N	-397.4	4.8	-3.4	-11.4	-4.6	3.4	/	/	/	/	/
Cc1cc(C)cc(C(=O)NC(=S)Nc2ccc3c(c2)OCCO3)c1	15.8	42.2	48.1	83.8*	5.4	9.1	-15.5	-12.0	-9.4	-3.8	-3.9
Cc1nc(/N=C\c2ccc(N(C)C)cc2)sc1C	-0.5	10.5	60.5*	2.5	/	-6.3	-23.9	-13.9	-7.6	-9.2	-4.7
O=C(CNC(=O)c1cccc(F)c1)NC1CC1	3.6	5.0	5.5	-6.0	/	-11.6	/	/	/	/	/
CCn1ccc(C(=O)Nc2ccccc2Cl)n1	18.1	50.5*	14.7	52.9*	17.1	7.3	34.1	37.9	75.6*	72.1*	56.4*
O=c1c(-c2ccccc2)c[nH]n1-c1cccc([N+](=O)[O-])c1	7.8	68.3*	75.5*	78.5*	11.5	15.0	73.3*	72.5*	94.1*	90.4*	73.9*
Cc1nn(CC(=O)NCc2cccc3ccccc23)c(=O)c2ccccc12	22.2	-3.1	7.4	-2.8	20.8	-2.9	/	/	/	/	/
COc1cc(NC(=O)c2cc(OC)c(OC)c(OC)c2)ccc1NC(=O)c1cccs1	5.1	6.0	10.4	3.9	/	9.1	/	/	/	/	/
CC(C)CN(C)Cc1c(C(=O)N2CCc3ccccc3C2)nc2ccc(Cl)cn12	-6.6	-2.8	0.3	-9.0	13.0	-7.4	/	/	/	/	/
O=C(NCC1CCCO1)c1ccccc1NS(=O)(=O)c1ccc(Br)s1 (stereo not given)	12.1	/	/	/	/	7.1	/	/	/	/	/
O=C(Nc1ccc(OC(F)F)c(Cl)c1)c1ccccn1	11.5	85.3*	78.5*	84.8*	18.0	25.4	74.3*	74.6*	94.9*	68.2*	26.7
Cn1ccnc1SCC(=O)c1c[nH]c2ccccc12	-9.1	49.7	32.6	58.3*	11.5	2.4	47.9	41.7	78.2*	78.2*	53.9*
O=C(Cc1ccccc1)c1ccc2c(c1)OCCO2	2.6	69.0*	71.1*	73.4*	2.3	5.6	69.5*	65.2*	91.4*	78.2*	75.5*
CCOc1cc(OCC)cc(C(=O)N2CCC[C@@H]2C(=O)N2CCC[C@@H]2C(=O)NCc2ccccc2Cl)c1	12.3	/	/	/	/	-7.3	/	/	/	/	/
CN(C)c1ccc(C=NNc2ccccn2)c(Cl)c1	-474.5	/	/	/	/	5.5	/	/	/	/	/
COc1ccc(-c2cc3ccc(OCC(C)=O)cc3oc2=O)cc1OC	-317.2	0.6	-0.5	12.2	/	9.6	/	/	/	/	/
Cc1cc(C(=O)COC(=O)c2ccc(F)cc2F)c(C)n1C1CC1	11.8	43.3	49.6	63.6*	/	2.3	-1.3	-13.5	33.0	13.9	-3.1
OCC[C@@H]1C[C@@H](O)[C@H](O)[C@]2(CCCCO2)O1	12.8	8.6	-1.9	7.2	14.0	-4.9	/	/	/	/	/
CSc1ccccc1C(=O)NCc1ccc(C)cc1	15.0	7.5	-8.0	0.2	34.0	-8.1	/	/	/	/	/
SMILES	SENP8 block-1	SENP7 block	SENP8 block-2	SENP6 block	PPC-1+TRAIL kill	TRAIL sens C8	SENP8 conf	SENP6 confirm	SENP7 conf	Casp3 SENP sel	Luc interf
CC(C)S(=O)(=O)N1CCCC(c2cc(C(=O)Nc3ccc(F)c(Cl)c3)no2)C1 (stereo not given)	7.0	/	/	/	/	11.7	/	/	/	/	/
CSc1ccccc1C(=O)Nc1ccc2c(c1)CCC2	6.3	49.0	42.0	52.4*	/	-5.5	46.7	44.2	77.0*	-6.1	54.5*
COC(=O)N[C@@H]1C[C@H]2[C@@H]3CC[C@H]4C[C@@H](OC)CC[C@]4(C)[C@H]3CC[C@@]12C	6.9	4.8	-1.1	2.7	/	2.3	/	/	/	/	/
Cc1[nH]n(C(N)=S)c(=O)c1N=Nc1ccccc1C(F)(F)F	18.5	2.1	34.0	54.0*	/	-9.2	55.5*	53.4*	77.4*	/	50.2*
O=C(O/N=C/C1=C(Cl)c2ccccc2CC1)c1ccc(F)cc1	-2.5	64.0*	-10.6	-14.9	-2.2	0.5	10.2	12.6	17.0	30.9	1.7
O=[N+]([O-])c1ccc2c(c1N1CCCCC1)=NC1(CCCCC1)[N+]=2[O-]	34.9	1.5	12.5	24.9	10.2	-1.8	/	/	/	/	/
Cc1ccc(/C=N/NC(=O)CNC(=O)c2cccs2)o1	4.2	4.5	-2.4	7.4	8.8	2.3	/	/	/	/	/
COc1ccccc1NC(=O)COC(=O)c1ccc([N+](=O)[O-])s1	22.5	50.6*	71.7*	91.4*	6.0	7.7	75.0*	84.8*	36.9	5.0	-13.7
N#C/C(=C/c1ccc(N2CCOCC2)c([N+](=O)[O-])c1)C(N)=O	14.0	90.4*	-7.3	-1.7	9.3	-25.0	21.4	7.5	5.4	4.3	2.3
